About 83,000 compounds went through this panel and 20% of them were active in at least one assay; those are over-represented in the sample as a whole.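 96-well plates, one dose, 48 hours. Percent growth reported; active if below 10.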 A number with no mark means an inactive call. Calls of active or inactive are those of the source.

The first experiment has as its system SF-295 CNS. Briefly: NCI-60 one-dose screen, 48 h (100 = growth as untreated, 0 = no growth, -100 = all killed). The note with it: 10 µM unless noted.
Take `CCCC(=O)CC(C)=O.CCCC(=O)CC(C)=O.[Cu]`: the growth was 103%. On to `N#C/C(=C\c1c(-c2ccccc2)[nH]c2ccccc12)S(=O)(=O)c1ccccc1`, for which the growth was 25.7%.

For the molecule `O=C(Nc1ccc(Cl)cc1)c1cc2ccccc2cc1OP(=O)(O)O`, the growth is -7.61% (active). Same read-out and setting: in the case of `COc1ccc(/C=C2\N=C(c3ccccc3)N(c3ccc(-c4nc5ccc(C)cc5s4)cc3)C2=O)cc1` it was 75.5%. The same measure, in the same setting: then `COc1cc([C@@H]2NC(=O)NC(C)=C2C(=O)Nc2nc(-c3ccc(Cl)cc3)cs2)ccc1O`, with 98.2%. For the molecule `N#C/C(=C\c1c(-c2ccccc2)[nH]c2ccccc12)C(=O)c1ccccc1`, the growth is 37.1%. As for `CC(=O)n1cc(-c2c[nH]c3ccccc23)c(-c2ccc(Cl)cc2)n1`, the growth was 75.3%.

Take `N#CC(C#N)=Cc1c(-c2ccccc2)[nH]c2ccccc12`: the growth is 31.6%. Still for that read-out and setting: then `Nc1ccc(C2c3ccccc3Oc3ccccc32)cc1`, with 89%; and `COc1cc(C#N)cc2[nH]c(=O)oc12`, with 92.4%.

The test system of the next experiment is SF-539 CNS. The experiment is described as above. The note with it: 10 µM unless noted.
As for `OC(c1ccccc1)c1nnc(SCc2ccccc2)n1Cc1ccccc1` (centres undefined), the growth was 101%. For `COc1ccc(/C=C2\SC(=Nc3ccccc3)NC2=O)cc1`, the growth was -96.2% (active).

As for `COc1ccc(-n2c(C(O)c3ccccc3)nn(CN3CCOCC3)c2=S)cc1` (centres undefined), the growth was 102%. Still for that read-out and setting: in the case of `CN(O)c1nc(N(C)O)nc(N2CCOCC2)n1` it was 38%; in that of `O=C(NC(=S)Nc1cccc(NC(=S)NC(=O)c2ccccc2)c1)c1ccccc1`, 70%; in that of `Cn1c2c(c(=O)[nH]c1=O)NC1=C(C(=O)c3ccccc31)C1(C=C(O)c3ccccc31)N2` (centres undefined), 107%. For the molecule `Nc1nc(Nc2cccc(F)c2)nc2ccccc12`, the growth is 54.3%.

As for `COc1cc(OC)cc(N2C(=O)N(Cc3ccc(C(C)(C)C)cc3)c3ccccc3S2(=O)=O)c1`, the growth is 87.2%.

Turning to `CC/C=C\C[C@H](O)C/C=C1/C(=O)C=C[C@@H]1C/C=C\CCCC(=O)OCCS(=O)(=O)c1ccccc1`, the growth was 59.9%. The same measure, in the same setting: then `COc1ccc(C2Nc3ncnc(N)c3N=C3c4ccccc4C(=O)C32)cc1` (centres undefined), with 100%. Same read-out and setting: in the case of `O=CCCCC(O)C=O` (centres undefined) it was 105%; in that of `COC(=O)/C(=C\c1c(-c2ccccc2)[nH]c2ccccc12)S(C)(=O)=O`, 4.74% (active).

Regarding `COc1ccc(-c2nsc3c2NC(=O)CC3c2ccsc2)cc1` (centres undefined), the growth is -7.51% (active).

Regarding `FC(F)(F)c1cccc(Nc2nc(-c3ccccc3)nc3ncccc23)c1`, the growth was 3.25% (active).

In the case of `COC(=O)/C(=C\c1c(C)[nH]c2ccccc12)S(=O)(=O)c1ccccc1`, the growth is -24.3% (active). Same read-out and setting: then `O=Nc1c(O)ccc2ccccc12.O=Nc1c(O)ccc2ccccc12.O=Nc1c([O-])ccc2ccccc12.[Fe+3]`, with 96%. Turning to `COc1cccc(C(=O)Cn2cc(/C=C(\C#N)S(=O)(=O)c3ccccc3)c3ccccc32)c1`, the growth was 90.5%. On the same count and under the same terms, then `CC(=O)O[C@@H]1/C=C/C(=O)N[C@@H](C)CCC/C=C/[C@@H]2CCC[C@H]21`, with 94%; and `CC(C)(C)c1ccc(C2CC(=O)C3=C(C2)Nc2ccccc2N(C(=O)c2ccccc2Cl)C3c2ccc(F)cc2)cc1` (centres undefined), with 8.74% (active); and `O=C1/C=C/[C@@H](O)[C@@H]2C[C@@H](O)C[C@H]2/C=C/CCCCO1`, with 17.8%. The same measure, in the same setting: in the case of `CN1CCN(c2nc(Nc3ccc(O)cc3)nc3ccccc23)CC1` it was 47.2%; in that of `O=C(NN1C(=O)CSC1c1ccc(Cl)cc1)c1[nH]c2ccc(F)cc2c1-c1ccccc1` (centres undefined), 78.8%; in that of `CSc1nc2c(c(=O)n1C)N=C1c3ccccc3C(=O)C1C(c1ccccc1)N2` (centres undefined), 68%. Consider `CCCC(=O)CC(C)=O.CCCC(=O)CC(C)=O.[Cu]`, for which the growth was 104%.

With `N#C/C(=C\c1c(-c2ccccc2)[nH]c2ccccc12)S(=O)(=O)c1ccccc1`, the growth was -20.1% (active). `O=C(Nc1ccc(Cl)cc1)c1cc2ccccc2cc1OP(=O)(O)O`: the growth was 32.1%. Regarding `COc1ccc(/C=C2\N=C(c3ccccc3)N(c3ccc(-c4nc5ccc(C)cc5s4)cc3)C2=O)cc1`, the growth was 93.3%. Turning to `CSc1nc2c(c(=O)[nH]1)N=C1c3ccccc3C(=O)C1C(c1ccccc1)N2` (centres undefined), the growth was 25.6%.

For `CCOC(=O)c1c(Cl)c2c(n1Cc1ccccc1)-c1oncc1CCC2`, the growth was 74%. Consider `COc1cc([C@@H]2NC(=O)NC(C)=C2C(=O)Nc2nc(-c3ccc(Cl)cc3)cs2)ccc1O`, for which the growth was 95.7%. Still for that read-out and setting: in the case of `N#C/C(=C\c1c(-c2ccccc2)[nH]c2ccccc12)C(=O)c1ccccc1` it was 21.7%; in that of `CCN(CC)c1cc(C)c2cc(NC(=O)c3cccc(OC)c3)ccc2n1`, 77.3%. Still for that read-out and setting: then `COc1nc2c(c(=O)n1C)N=C1c3ccccc3C(=O)C1C(c1ccccc1)N2` (centres undefined), with 93.7%. `CCOc1ccccc1CN1CCc2nc3cc(C(C)(C)C)[nH]n3c(=O)c2C1`: the growth is 93.7%. Same read-out and setting: in the case of `COc1ccc(-n2c(C(O)c3ccccc3)n[nH]c2=S)cc1` (centres undefined) it was 101%; in that of `CC(=O)n1cc(-c2c[nH]c3ccccc23)c(-c2ccc(Cl)cc2)n1`, 81.7%. Same read-out and setting: in the case of `N#CC(C#N)=Cc1c(-c2ccccc2)[nH]c2ccccc12` it was -11.7% (active).

Turning to `Nc1ccc(C2c3ccccc3Oc3ccccc32)cc1`, the growth is 111%.

In the case of `COc1cc(C#N)cc2[nH]c(=O)oc12`, the growth was 101%.

The values above are taken from PubChem BioAssay (NCI).
